Compound activity as filed in PubChem.
A selection: hits, their analogues and other compounds. The true share with any hit is near 2.9%.
EPAC2 ant val: validation of human EPAC2 antagonists; Potency, µM (highest dose often 112 µM), usual class: inhibitors; actives 1.7% (n = 16,000); AID 1645886; EPAC2 Rap1B BODIPY-GDP exchange, fluorescence; note: nearly all actives have a fitted effect of over 40% in size
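Fluorescent exchange read-out: 100 nM EPAC2 with 250 nM RAP1B–BODIPY-GDP and 50 uM GDP; BODIPY-GDP release lowers fluorescence. Read at 480/540 nm every 5 min for 30 min at room temperature; normalized to 6.5 mM cAMP.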
EPAC1 agonist: human EPAC1 agonism, validation. O95398. EPAC1 Rap1b BODIPY-GDP exchange, fluorescence. Potency, µM, most hits filed as activators. actives 1% (n = 16,000); note: nearly all actives have a fitted effect of over 70% in size
Numbers stand for hits; – = inactive; ? = inconclusive; ! = not confirmed by another sample. Calls come from the whole dose curve; as a rule, active = well fitted curve in the direction sought with a large enough effect; inconclusive = small, poorly fitted or top-dose-only effect, or another doubt; inactive = no such curve, though single readings can be large; an effect the other way counts as inactive or inconclusive.

SMILES | EPAC2 ant val | EPAC1 agonist
Oc1ccc(Cl)cc1Sc1cc(Cl)ccc1O | 50.1µM | –
COc1ccc2c(c1)-c1nc(-n3ncc(C(=O)NC[C@@H]4CCCN5CCCC[C@H]45)c3C)ncc1CC2 | – | –
COc1ccc(-n2c(=O)c(-c3ccc(Cl)cc3)nc3cnc(N(C)C)nc32)cc1 | – | 100µM
CN(Cc1ccco1)c1ncnc2ccc(-c3ccc4c(c3)OCO4)cc12 | 35.5µM | –
CCCCCCCCCCCCCCCC(=O)O[C@H]1[C@@H](O)[C@@H](O)[C@@H]([C@H](NC(=O)[C@@H]2C[C@@H](CCC)CN2C)[C@H](C)Cl)O[C@@H]1SC | – | –
Cc1oc(-c2ccccc2NC(=O)C2CCC2)nc1CNC(=O)c1c(F)ccc(F)c1F | – | –
CCCCCCCN(c1ccccc1)C1C[C@H]2CCCC(=O)N3CC[C@@H](C1)[C@@H]23 (some centres undefined) | ? | –
O=C(NCCc1ccccn1)C1CC12CCN(C(=O)c1c(F)cccc1Cl)CC2 (centres undefined) | – | –
CC(=O)N1CCC[C@H]1C(=O)NCC1Cc2cc(-c3cccc(OC(F)(F)F)c3)ccc2O1 (some centres undefined) | 71µM | –
CC(NC(=O)c1cc(F)ccc1F)c1nnc2n1CCN(Cc1ccc(-c3ccccc3)cc1)CC2 (centres undefined) | – | –
Cc1sc(N)c(C(=O)c2cccc(C(F)(F)F)c2)c1C | 56.2µM | –
CC[C@@]1(O)C[C@H](O[C@H]2C[C@H](N(C)C)[C@H](O[C@H]3C[C@H](O)[C@H](O[C@H]4CCC(=O)[C@H](C)O4)[C@H](C)O3)[C@H](C)O2)c2c(cc3c(c2O)C(=O)c2c(O)cccc2C3=O)[C@H]1C(=O)OC | – | –
CC(C)C(=O)OCC(=O)[C@@]12O[C@H](C3CCCCC3)O[C@@H]1C[C@H]1[C@@H]3CCC4=CC(=O)C=C[C@]4(C)[C@H]3[C@@H](O)C[C@@]12C | – | –
Cc1cc(N(C)C)cc(C)c1/C=C/c1ccnc2ccccc12 | – | 100µM
Cc1ccccc1-c1ccc2ncnc(N(C)Cc3ccco3)c2c1 | 20µM | 100µM
O=c1c(O)c(-c2ccccc2)oc2cc(O)cc(O)c12 | ? | –
Cc1ccc2nccc(/C=C/c3ccc(N(C)C)cc3)c2c1 | – | 112µM
CN(C)Cc1ccccc1-c1nc(N2CCOCC2)c2ccccc2n1 | – | –
COC(=O)C1=C(C)NC(COC(N)=O)=C(C(=O)OC(C)C)C1c1cccc(Cl)c1Cl (centres undefined) | 50.1µM | ?
Cc1ccc(F)cc1S(=O)(=O)NCc1nc(N2CCCC2)c2cccc(C)c2n1 | – | –
CN(Cc1ccco1)c1nc(-c2ccccc2Cl)nc2ccccc12 | – | 100µM
CCCCCCCCCCCCCCCC(=O)OC[C@@H](O)[C@H]1OC[C@H](O)[C@H]1O | – | –
Cc1ccc(C)c(S(=O)(=O)NCc2nc(N3CCCC3)c3cc(Cl)ccc3n2)c1 | – | –
COc1ccc(C(=O)N2CCC3(CCCN(c4ccncc4)C3)CC2)cc1 | – | –
N#CCCn1c(=O)c(-c2ccc(Cl)cc2)nc2cnc(Nc3ccccc3)nc21 | – | 112µM
SMILES | EPAC2 ant val | EPAC1 agonist
COC(=O)c1c(C)cc(OC)cc1O | ? | –
O=C1OC2(c3ccccc31)c1cc(Br)c(O)c(Br)c1Oc1c2cc(Br)c(O)c1Br | – | –
O=C1NC(=O)/C(=C/c2ccc3nccnc3c2)S1 | – | –
COc1ccc2c(c1)CCc1cnc(-n3ncc(C(=O)N4CCN(CCO)CC4)c3C3CC3)nc1-2 | – | –
COc1cccc(N2[C@@H](CC(C)=O)c3cc(C(F)(F)F)ccc3S2(=O)=O)c1 | ? | –
CC(=O)[C@]1(O)Cc2c(O)c3c(c(O)c2[C@@H](O[C@H]2C[C@H](N)[C@H](O)[C@H](C)O2)C1)C(=O)c1c(O)cccc1C3=O | – | 112µM
O=c1c(O)c(-c2cc(O)c(O)c(O)c2)oc2cc(O)cc(O)c12 | 35.5µM! | –
Cc1nc2cnc(N(C)C)nc2n(Cc2cccs2)c1=O | – | –
Cc1ccccc1CN1[C@H](C)[C@H](c2ccccc2)OCCS1(=O)=O | ? | –
O=C1C[C@H]2C=CCc3cccc(c32)CN1Cc1ccc(F)cc1 | ? | –
COc1ncc2nc(-c3cccs3)c(=O)n(CCC#N)c2n1 | – | –
c1ccc(C(NCc2cccnc2)(c2ccccc2)c2ccccc2)cc1 | 10µM | ?
O=S(c1cc(Cl)cc(Cl)c1O)c1cc(Cl)cc(Cl)c1O | ? | –
COc1ccc2ccccc2c1CN1CCC2(CCC(CNC(=O)c3ccccc3)O2)CC1 (centres undefined) | – | –
Cc1ccc2[nH]c3c(c2c1)CN(C(=O)CC1(c2ccccc2)CC(=O)N(Cc2cccnc2)C1=O)CC3 (centres undefined) | ? | –
COc1ccc(/C=C/C(=O)c2cccs2)c(OC)c1 | – | ?
COc1ccc(/C=C/C(=O)c2ccc(OC)cc2OC)cc1 | 16µM | –
Cc1cc(-c2ccc(N=Nc3ccc4c(S(=O)(=O)O)cc(S(=O)(=O)O)c(N)c4c3O)c(C)c2)ccc1N=Nc1ccc2c(S(=O)(=O)O)cc(S(=O)(=O)O)c(N)c2c1O | 32µM! | –
COc1ccc2cc(CCC(C)=O)ccc2c1 | 15.8µM! | –
C(=C\c1nccc2ccccc12)/c1ccc(N2CCOCC2)cc1 | – | 100µM
COc1cc(O)c(C(=O)/C=C/c2ccc(OC)c(O)c2)c(OC)c1 | – | 100µM
COc1ccc2c(c1)CCc1cnc(-n3ncc(C(=O)N(C)CCc4ccccn4)c3C)nc1-2 | – | –
N=C(N)c1ccc(OCCCOc2ccc(C(=N)N)cc2Br)c(Br)c1 | – | –
CN(C)c1ccc(/C=C/c2ccnc3c2ccc2c(/C=C/c4ccc(N(C)C)cc4)ccnc23)cc1 | ? | –
OCCN1CCN(CCCN2c3ccccc3Sc3ccc(Cl)cc32)CC1 | 35.5µM! | –
SMILES | EPAC2 ant val | EPAC1 agonist
Nc1ncnc2c1ncn2[C@H]1O[C@H](CO)[C@@H](O)[C@@H]1O | – | –
COc1ccc(S[C@@H](CCN2CC[C@H](C)CCC2=O)c2ccccc2)cc1 | ? | –
CC(C)C[C@H](NC(=O)[C@H](Cc1ccccc1)NC(=O)c1cnccn1)B(O)O | – | –
COC(=O)c1cccc(C(=O)NCc2nc(-c3cccc(NC(=O)c4ccoc4C)c3)oc2C)c1 | – | –
N#CCCn1c(=O)c(-c2cccs2)nc2cnc(N3CCOCC3)nc21 | – | 63µM
CCCCCCCCCc1ccc(OCCOCCO)cc1 | ? | –
CS(=O)(=O)c1ccc(-c2cccc3c2OC(CNC(=O)c2ccnc(Cl)c2)C3)cc1 (centres undefined) | ? | –
COCC1CCCN(Cc2ccc3c(c2)CN(C(=O)c2ccc(OC)nc2OC)CCO3)C1 (centres undefined) | – | –
Cc1cc(-c2cc(F)cc3c2OC(CNC(=O)CCn2cncn2)C3)ccc1F (centres undefined) | 79µM | –
COC(=O)c1c(OCc2cccnc2)cc(=O)n2c1CCN(Cc1cc3c(cc1Cl)OCO3)CC2 | – | –
O=S1(=O)CCO[C@H]2Cc3ccccc3[C@H]2N1Cc1cccc(F)c1 | ? | –
COc1cc(OC)c(C(C)=O)c(O)c1C | – | –
Oc1cc(O)c2c(c1)O[C@H](c1ccc(O)c(O)c1)[C@@H](O)C2 | – | –
CCCCC[C@H](O)/C=C/[C@H]1[C@H](O)CC(=O)[C@@H]1C/C=C\CCCC(=O)O | – | –
O=C(C[n+]1cccc2cc(Cl)ccc21)c1ccc(I)cc1 | – | –
O=C(Nc1ccc(Oc2ccc(Cl)cc2)c(Cl)c1)c1cc(I)cc(I)c1O | – | 100µM
